For the first test, the target named is T1, ETV2 (Homo sapiens, UniProt O00321 1-342).
T1 sequence: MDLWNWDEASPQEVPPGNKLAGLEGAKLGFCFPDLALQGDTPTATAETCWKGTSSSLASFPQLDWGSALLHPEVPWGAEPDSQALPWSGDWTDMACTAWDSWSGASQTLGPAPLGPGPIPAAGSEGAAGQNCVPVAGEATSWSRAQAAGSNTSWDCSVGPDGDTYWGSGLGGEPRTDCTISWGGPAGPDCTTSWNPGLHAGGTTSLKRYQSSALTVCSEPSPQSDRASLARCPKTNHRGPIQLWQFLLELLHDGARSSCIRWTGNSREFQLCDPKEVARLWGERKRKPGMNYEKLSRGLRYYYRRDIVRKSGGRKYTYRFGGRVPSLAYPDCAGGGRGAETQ
Briefly: DAPPL (digital affinity profiling via proximity ligation, sequencing); 10 mM Tris-HCl pH 7.5, 50 mM NaCl, 1 mM DTT, 4% glycerol, room temperature, 30 min; GST-TFs on glutathione beads, 16-mer random dsDNA library, 0.1% formaldehyde crosslink after washing; high values mean tight binding. Particulars: protein: recombinant; tags: N-terminal GST; dsDNA, one strand shown. The method in brief: (§1)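 GST fusions of human transcription factors were expressed in yeast and captured with glutathione beads. Once given DNA barcodes and pooled alongside a tag-only sample, they were incubated for 30 min at room temperature with 200 nmole of a random double-stranded 16-mer DNA library in Tris/NaCl/DTT/glycerol buffer, then washed, crosslinked (0.1% formaldehyde), proximity-ligated, PCR-amplified and sequenced on an Illumina NextSeq500. The binding signal of each hexamer is its read frequency for a factor divided by its frequency for the tag-only sample.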
With GACTCT, the binding signal is 1.26 fold enrichment (6-mer frequency, TF over GST control).
For TTCAAG, the binding signal was 1.1 fold enrichment (6-mer frequency, TF over GST control).
As for GCTTTG, the binding signal was 1.22 fold enrichment (6-mer frequency, TF over GST control).
The same measure, in the same setting: with TCACCT the figure was 1.21 fold enrichment (6-mer frequency, TF over GST control); with TGTTGC, 1.15 fold enrichment (6-mer frequency, TF over GST control); with CCTTAA, 1.35 fold enrichment (6-mer frequency, TF over GST control).
Turning to ACTTCC, the binding signal was 8.23 fold enrichment (6-mer frequency, TF over GST control).
For the sequence TGTTAA, the binding signal was 1.06 fold enrichment (6-mer frequency, TF over GST control).
In the case of TTACTA, the binding signal is 1.34 fold enrichment (6-mer frequency, TF over GST control).
Take GATTCC: the binding signal was 1.13 fold enrichment (6-mer frequency, TF over GST control).
With TTACTC, the binding signal is 1.37 fold enrichment (6-mer frequency, TF over GST control).
On the same count and under the same terms, the figure for AAGTAA is 1.38 fold enrichment (6-mer frequency, TF over GST control); for ATCTGG it is 1.23 fold enrichment (6-mer frequency, TF over GST control); for GAAATC it is 1.45 fold enrichment (6-mer frequency, TF over GST control).
For AACCCT, the binding signal was 1.2 fold enrichment (6-mer frequency, TF over GST control).
On the same count and under the same terms, the figure for TCTCAC is 1.18 fold enrichment (6-mer frequency, TF over GST control); for TTTAAA it is 1.44 fold enrichment (6-mer frequency, TF over GST control); for CTATGC it is 1.55 fold enrichment (6-mer frequency, TF over GST control).
Regarding CATCCT, the binding signal was 1.63 fold enrichment (6-mer frequency, TF over GST control).
The same measure, in the same setting: with TCTTTG the figure was 1.05 fold enrichment (6-mer frequency, TF over GST control).
Same read-out and setting: with TTGTAT the figure was 1.4 fold enrichment (6-mer frequency, TF over GST control); with ATGACC, 1.76 fold enrichment (6-mer frequency, TF over GST control); with AATGCC, 1.06 fold enrichment (6-mer frequency, TF over GST control).
The same measure, in the same setting: with TACTAT the figure was 1.4 fold enrichment (6-mer frequency, TF over GST control); with TATTCC, 1.68 fold enrichment (6-mer frequency, TF over GST control).
In the case of TTTCTA, the binding signal is 1.27 fold enrichment (6-mer frequency, TF over GST control).
Regarding TCTCTA, the binding signal was 1.24 fold enrichment (6-mer frequency, TF over GST control).
Still for that read-out and setting: the figure for CCGAAC is 1.36 fold enrichment (6-mer frequency, TF over GST control); for CTGCGA it is 1.24 fold enrichment (6-mer frequency, TF over GST control).
Still for that read-out and setting: the figure for GTATCC is 1.78 fold enrichment (6-mer frequency, TF over GST control); for TCCTTC it is 2.47 fold enrichment (6-mer frequency, TF over GST control); for TTAACC it is 1.36 fold enrichment (6-mer frequency, TF over GST control).
The same measure, in the same setting: with ATTATA the figure was 1.42 fold enrichment (6-mer frequency, TF over GST control).
On to TCATTC, for which the binding signal was 1.27 fold enrichment (6-mer frequency, TF over GST control).
AAGTTC: the binding signal was 1.22 fold enrichment (6-mer frequency, TF over GST control).
Still for that read-out and setting: the figure for TGCTTC is 2.38 fold enrichment (6-mer frequency, TF over GST control); for ACAATC it is 1.18 fold enrichment (6-mer frequency, TF over GST control); for TTTCCG it is 3.65 fold enrichment (6-mer frequency, TF over GST control).
As for GATGGC, the binding signal is 1.21 fold enrichment (6-mer frequency, TF over GST control).
TCCCAT: the binding signal is 1.41 fold enrichment (6-mer frequency, TF over GST control).

For a further test, the target named is T2, ELF3 (Homo sapiens, UniProt P78545 1-371).
T2 sequence: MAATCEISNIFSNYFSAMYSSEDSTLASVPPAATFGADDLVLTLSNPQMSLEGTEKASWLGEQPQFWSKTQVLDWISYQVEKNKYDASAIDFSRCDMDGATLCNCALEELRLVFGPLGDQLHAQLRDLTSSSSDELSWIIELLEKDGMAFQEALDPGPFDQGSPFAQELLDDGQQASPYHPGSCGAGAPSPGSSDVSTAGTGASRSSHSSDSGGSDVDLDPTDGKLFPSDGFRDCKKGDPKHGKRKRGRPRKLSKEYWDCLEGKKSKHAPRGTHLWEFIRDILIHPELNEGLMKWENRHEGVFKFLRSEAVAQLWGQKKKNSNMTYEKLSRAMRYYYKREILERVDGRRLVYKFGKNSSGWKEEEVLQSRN
Described as above. Particulars: protein: recombinant; tags: N-terminal GST; dsDNA, one strand shown. The gist of the method:
as §1
GACTCT: the binding signal is 1.28 fold enrichment (6-mer frequency, TF over GST control).
Consider TTCAAG, for which the binding signal is 1.23 fold enrichment (6-mer frequency, TF over GST control).
Regarding GCTTTG, the binding signal was 1.16 fold enrichment (6-mer frequency, TF over GST control).
As to TCACCT, the binding signal was 1.25 fold enrichment (6-mer frequency, TF over GST control).
For the sequence TGTTGC, the binding signal was 1.28 fold enrichment (6-mer frequency, TF over GST control).
Turning to CCTTAA, the binding signal was 1.37 fold enrichment (6-mer frequency, TF over GST control).
Consider ACTTCC, for which the binding signal was 7.67 fold enrichment (6-mer frequency, TF over GST control).
As for TGTTAA, the binding signal is 1.24 fold enrichment (6-mer frequency, TF over GST control).
For TTACTA, the binding signal is 1.25 fold enrichment (6-mer frequency, TF over GST control).
Same read-out and setting: the figure for GATTCC is 1.09 fold enrichment (6-mer frequency, TF over GST control); for TTACTC it is 1.43 fold enrichment (6-mer frequency, TF over GST control).
On to AAGTAA, for which the binding signal was 1.42 fold enrichment (6-mer frequency, TF over GST control).
Consider ATCTGG, for which the binding signal is 1.23 fold enrichment (6-mer frequency, TF over GST control).
As for GAAATC, the binding signal is 1.27 fold enrichment (6-mer frequency, TF over GST control).
For AACCCT, the binding signal is 1.33 fold enrichment (6-mer frequency, TF over GST control).
With TCTCAC, the binding signal was 1.42 fold enrichment (6-mer frequency, TF over GST control).
Regarding TTTAAA, the binding signal is 1.28 fold enrichment (6-mer frequency, TF over GST control).
Still for that read-out and setting: the figure for CTATGC is 1.2 fold enrichment (6-mer frequency, TF over GST control); for CATCCT it is 1.59 fold enrichment (6-mer frequency, TF over GST control); for TCTTTG it is 1.18 fold enrichment (6-mer frequency, TF over GST control).
As to TTGTAT, the binding signal is 1.34 fold enrichment (6-mer frequency, TF over GST control).
Regarding ATGACC, the binding signal is 1.63 fold enrichment (6-mer frequency, TF over GST control).
For AATGCC, the binding signal is 1.24 fold enrichment (6-mer frequency, TF over GST control).
Regarding TACTAT, the binding signal is 1.2 fold enrichment (6-mer frequency, TF over GST control).
On the same count and under the same terms, the figure for TATTCC is 1.5 fold enrichment (6-mer frequency, TF over GST control).
In the case of TTTCTA, the binding signal was 1.36 fold enrichment (6-mer frequency, TF over GST control).
Consider TCTCTA, for which the binding signal is 1.28 fold enrichment (6-mer frequency, TF over GST control).
As for CCGAAC, the binding signal was 1.25 fold enrichment (6-mer frequency, TF over GST control).
On to CTGCGA, for which the binding signal is 1.2 fold enrichment (6-mer frequency, TF over GST control).
Consider GTATCC, for which the binding signal is 1.69 fold enrichment (6-mer frequency, TF over GST control).
With TCCTTC, the binding signal was 1.85 fold enrichment (6-mer frequency, TF over GST control).
On to TTAACC, for which the binding signal was 1.27 fold enrichment (6-mer frequency, TF over GST control).
As to ATTATA, the binding signal is 1.39 fold enrichment (6-mer frequency, TF over GST control).
Turning to TCATTC, the binding signal was 1.2 fold enrichment (6-mer frequency, TF over GST control).
With AAGTTC, the binding signal is 1.47 fold enrichment (6-mer frequency, TF over GST control).
Turning to TGCTTC, the binding signal was 2.25 fold enrichment (6-mer frequency, TF over GST control).
As to ACAATC, the binding signal was 1.29 fold enrichment (6-mer frequency, TF over GST control).
Still for that read-out and setting: with TTTCCG the figure was 3.54 fold enrichment (6-mer frequency, TF over GST control); with GATGGC, 1.47 fold enrichment (6-mer frequency, TF over GST control).
With TCCCAT, the binding signal is 1.44 fold enrichment (6-mer frequency, TF over GST control).

In a further test the target is CRX (Homo sapiens, UniProt O43186 1-299). Described as above. Particulars: protein: recombinant; tags: N-terminal GST; dsDNA, one strand shown. The gist of the method: as §1
CRX, sequence (O43186 whole entry): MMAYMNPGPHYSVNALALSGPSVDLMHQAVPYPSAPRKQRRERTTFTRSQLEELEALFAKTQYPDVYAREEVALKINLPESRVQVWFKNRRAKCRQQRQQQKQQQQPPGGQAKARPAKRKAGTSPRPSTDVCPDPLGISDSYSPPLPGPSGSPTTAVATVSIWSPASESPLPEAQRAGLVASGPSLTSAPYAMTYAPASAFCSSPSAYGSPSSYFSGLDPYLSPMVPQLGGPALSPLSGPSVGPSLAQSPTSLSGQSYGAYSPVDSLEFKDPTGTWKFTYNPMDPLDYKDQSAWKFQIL
Take GACTCT: the binding signal is 1.13 fold enrichment (6-mer frequency, TF over GST control).
In the case of TTCAAG, the binding signal is 1.18 fold enrichment (6-mer frequency, TF over GST control).
Take GCTTTG: the binding signal was 1.49 fold enrichment (6-mer frequency, TF over GST control).
With TCACCT, the binding signal is 1.15 fold enrichment (6-mer frequency, TF over GST control).
For the sequence TGTTGC, the binding signal is 1.08 fold enrichment (6-mer frequency, TF over GST control).
Same read-out and setting: with CCTTAA the figure was 2.17 fold enrichment (6-mer frequency, TF over GST control).
ACTTCC: the binding signal was 1.21 fold enrichment (6-mer frequency, TF over GST control).
For TGTTAA, the binding signal was 1.67 fold enrichment (6-mer frequency, TF over GST control).
The same measure, in the same setting: the figure for TTACTA is 2.18 fold enrichment (6-mer frequency, TF over GST control); for GATTCC it is 1.15 fold enrichment (6-mer frequency, TF over GST control).
For TTACTC, the binding signal was 1.91 fold enrichment (6-mer frequency, TF over GST control).
Still for that read-out and setting: the figure for AAGTAA is 1.39 fold enrichment (6-mer frequency, TF over GST control); for ATCTGG it is 1.65 fold enrichment (6-mer frequency, TF over GST control); for GAAATC it is 1.26 fold enrichment (6-mer frequency, TF over GST control).
On to AACCCT, for which the binding signal is 1.39 fold enrichment (6-mer frequency, TF over GST control).
Turning to TCTCAC, the binding signal is 1.33 fold enrichment (6-mer frequency, TF over GST control).
In the case of TTTAAA, the binding signal is 2.15 fold enrichment (6-mer frequency, TF over GST control).
As to CTATGC, the binding signal is 1.15 fold enrichment (6-mer frequency, TF over GST control).
Same read-out and setting: with CATCCT the figure was 1.21 fold enrichment (6-mer frequency, TF over GST control).
Turning to TCTTTG, the binding signal is 1.27 fold enrichment (6-mer frequency, TF over GST control).
